The values that follow come from PubChem BioAssay AID1347426 (Functional Genomics Laboratory (NCATS/FGL), 2020).

The whole screen tested about 31,000 sequences, of which about 1,400 (4.5%) were called active. Many of the other results were omitted from the sample, so actives are more common in it than they were. A number with no mark means an inactive call.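 Rule for the calls: active = median seed-adjusted z-score above 1 or below -1; inactive = the rest.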

This assay can be described thus: Novel Modifiers of Survival Motor Neuron (SMN) Protein: Gene Identification via Genome-wide siRNA Screen.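 Note: luminescence tracks full-length SMN protein made from the SMN2 reporter.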 As to conditions: HEK293T SMN2-luciferase reporter, siRNA knockdown, 72 h; actives lie on both sides. In a few lines:
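Genome-wide siRNA screen (10418 genes, 3 siRNAs each, 1 pmol per well) by reverse transfection in HEK293T cells stably carrying an SMN2-luciferase reporter; luminescence after 72 hours, normalized to negative-control siRNA, log10-transformed, MAD-scored.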
Background: A reporter such as luciferase makes a cellular process visible.
AGCACAAGGUGGAACCGGUTT against CYGB: the median seed-adjusted z-score was -0.34.

For CCGUCAAAGUGAUCAACAATT against IKZF3, the median seed-adjusted z-score is 0.0181.

CACUAUAUCUAUAUCGAAATT against PLD1: the median seed-adjusted z-score was 0.518.

For the sequence GCAAGUCGUCUAUUCAGAATT against RRAGD, the median seed-adjusted z-score is 0.313.

On to GGCUGACAGUAGCUAAGCUTT against RAPGEF4, for which the median seed-adjusted z-score is -0.197.

For GGCGAAGUGUCCGACAGAATT against ZNF747, the median seed-adjusted z-score was 0.379.

Regarding CGAUAUAUGUGAUAUGCGUTT against ZNF740, the median seed-adjusted z-score was -0.914.

With CCAUGACUGUCAAUCGUCATT against GFM1, the median seed-adjusted z-score was -0.0641.

For the sequence GCAAGACCUGGUCAGUAUATT against NOX4, the median seed-adjusted z-score is -0.246.

Take GUAUGUCAAGGAGAACGGATT against CTSL2: the median seed-adjusted z-score was -1.04 (active).

On to GGACAUUCAAUUCAAACCATT against SMAD4, for which the median seed-adjusted z-score was 0.0746.

As for AGUGACAGAGUACAAGAUATT against EIF3G, the median seed-adjusted z-score was -0.198.

For ACCGCACGAUGUUCAACUUTT against DNAJC30, the median seed-adjusted z-score was 0.329.

For CCGUCAAGGUCGUCAUACATT against NTSR1, the median seed-adjusted z-score is -1.1 (active).

Regarding GCACUUUACUAGGUCUAGATT against NANOS1, the median seed-adjusted z-score was 0.369.

In the case of ACAUCGAGUCAGAUCUUCATT against SLC11A1, the median seed-adjusted z-score is -0.516.

Consider GCAAUUUCUUGUUUCGUUATT against SLC9A6, for which the median seed-adjusted z-score is -0.0831.

Consider GAGUCACAGUUGAAGAUCUTT against GOT2, for which the median seed-adjusted z-score was 0.205.

For the sequence CAUGGAAGAUCUGACCAUATT against MEOX2, the median seed-adjusted z-score is 1.36 (active).

Take GAUCGAUAUCUUUACAAGATT against SLK: the median seed-adjusted z-score was 0.0479.

Consider GGAAGAAAGUAUAAUAGAATT against MAFG, for which the median seed-adjusted z-score is 0.

With UUUCCAAACAAGUACCUAATT against CKS2, the median seed-adjusted z-score was 0.0907.

For ACUCUAUCCUUGCUUUGCATT against ZNF219, the median seed-adjusted z-score is 0.127.

Turning to GAAACGAUAUGAAUGUAAATT against ZNF491, the median seed-adjusted z-score is 0.0642.

For CCUUAUCGAUAUUAUGAGATT against CPEB2, the median seed-adjusted z-score was -0.00928.

GCGGGAGAAGCUUACCUUUTT against DPP3: the median seed-adjusted z-score was -0.261.

As to GCUCAUCCACUAUAACCAUTT against CA10, the median seed-adjusted z-score is 0.255.

Turning to GGAAAGCAAUAAAAGUUAUTT against TAAR6, the median seed-adjusted z-score is -0.124.

GCAGCCCUGAUGUCCAGUATT against EFS: the median seed-adjusted z-score was -0.299.

For the sequence CUAUGACGACUUAUCCAAATT against ATP5A1, the median seed-adjusted z-score was -0.974.

Take GCAAGACCACGCUCCUUUATT against ARL11: the median seed-adjusted z-score was 1 (active).

Consider GAGAGAUUGUGAUUGGAGATT against BHMT, for which the median seed-adjusted z-score was 0.

For GACCGUACGAGGCAAGUAATT against PAX1, the median seed-adjusted z-score was -0.111.

Regarding GGUUUGAGCUUACUCUUCATT against ACCN5, the median seed-adjusted z-score is 0.227.

As to GAACAUCUCUUGUGGUAUUTT against SLC22A16, the median seed-adjusted z-score is 0.0878.

For AAGCUAUUGUGAUCUCUGATT against ZBTB3, the median seed-adjusted z-score is -0.0419.

GCUAUUAUCUAAGCACGAATT against ADAMTS20: the median seed-adjusted z-score is 1.44 (active).

With CAAACAUCCAUAUCUAUGATT against NMT1, the median seed-adjusted z-score is 0.18.

For ACUUAGUCAUCAUCAAGUATT against GK, the median seed-adjusted z-score is -0.474.

In the case of CGGCAAUCCUUACGGCUAATT against DSG4, the median seed-adjusted z-score is -0.0211.

In the case of GUGUCAGAGUUUAUAUCAATT against PDE4D, the median seed-adjusted z-score is 0.

Take CAAUCAGCAGAGUUACAUUTT against CPEB3: the median seed-adjusted z-score was 0.086.

Turning to GAGUGAAGUAUAAUCCAUATT against TPH1, the median seed-adjusted z-score was -0.055.

As for CAAGUACAAUACUAACUGUTT against ZNF280C, the median seed-adjusted z-score was 0.336.

Take GGAAAUCUCGUGAUUUUCATT against TEAD1: the median seed-adjusted z-score was 1.31 (active).

Consider ACCCAGAUAUGGAUCUGCATT against TTLL10, for which the median seed-adjusted z-score is 0.211.

On to GCGCGUUGGUACAAUGGAATT against GOT1, for which the median seed-adjusted z-score was 0.0103.

With AGGCUGCGUUUGGACCAGATT against PAPLN, the median seed-adjusted z-score is -0.186.

With CCUCUAACAUUGGUUCCAATT against XPNPEP1, the median seed-adjusted z-score was -1.5 (active).

As for GCAUUUAGGUACCAGCUCATT against SLC39A2, the median seed-adjusted z-score is 0.0602.

Consider GUCUUGUAGAAAUCUCAGATT against RFC3, for which the median seed-adjusted z-score was 0.733.

As to CUGUUUAAGCGAUGACAAATT against CFL2, the median seed-adjusted z-score was -0.148.

On to ACCUGAGUGUGAACCUCUATT against GDPD5, for which the median seed-adjusted z-score is -0.0618.

Take GAGAAAUGCUUGGAGUCCATT against FKBPL: the median seed-adjusted z-score is -1.11 (active).

Regarding GAAUGACCCUGUACCCUAUTT against TAF2, the median seed-adjusted z-score is -0.243.

GGUGACCGGUUACUUGGGATT against FFAR1: the median seed-adjusted z-score is 0.248.

As to CAUUCGGAGAAGUCGCAAATT against DDX59, the median seed-adjusted z-score was -0.859.

As to GGUUGUUAGUGGAUCAUCATT against FBXW11, the median seed-adjusted z-score is 0.206.

For the sequence GCAGUUCGAGAAGAACUUUTT against LMBR1, the median seed-adjusted z-score was 0.236.

Regarding GUCACUAGCUUAUCUUGAATT against VEGFA, the median seed-adjusted z-score was 0.495.

For the sequence GGUUUUAACUGGAACUGGATT against HIF1AN, the median seed-adjusted z-score is -0.0315.

For CAAACCGAAUAGAAACUUUTT against PSMC1, the median seed-adjusted z-score was -2.23 (active).

GGAAGAAACGGAGACUCAATT against DPF1: the median seed-adjusted z-score is 0.144.

In the case of GCAGAAACCCAGAUCGAGATT against PLAT, the median seed-adjusted z-score was 0.246.

Consider AGACCUAGCAUGGACCAGATT against GUCY2E, for which the median seed-adjusted z-score is 0.61.

On to GACGACCAAUUAUAGUUUATT against ZRANB1, for which the median seed-adjusted z-score was -0.347.

GCAGAGAUUUCCAAGAAAATT against GPR32: the median seed-adjusted z-score is -1.2 (active).

Take CGAUUUAUCCGAUGCCCUUTT against CD99: the median seed-adjusted z-score is 0.

Turning to CUAUCACUCUGGAACUGGATT against SMC2, the median seed-adjusted z-score is -0.052.

As to AGACCGACCUGGGCAUGAATT against SARM1, the median seed-adjusted z-score was 0.343.

On to GCUCUAUGUCUACAUCAAUTT against DAXX, for which the median seed-adjusted z-score was 0.349.

As to AUGUGCACCUGACUACUCATT against KRT35, the median seed-adjusted z-score was -0.1.

As for GCAAAUGUCAGAGAUUGAATT against SFXN5, the median seed-adjusted z-score was 0.

As to GCAAGACCUUUGACUACAATT against SSRP1, the median seed-adjusted z-score was -0.31.

For the sequence GGAUAUUGGAUUGCCUAGATT against TCFL5, the median seed-adjusted z-score is 1.52 (active).

On to GGUCAUUGUGAAAAGUAGATT against GCLM, for which the median seed-adjusted z-score was 0.0509.

As to CAGAAGUUGUGCAAUCCAATT against ADAM32, the median seed-adjusted z-score was 1.75 (active).

For the sequence GCCUAGGAGCGAGGACUUATT against DNAJC30, the median seed-adjusted z-score was 0.329.

With GGAGGUGUUUUGUUCGGAUTT against SV2C, the median seed-adjusted z-score is 0.183.

Regarding GAAUCUGGUGGGCCCUUUATT against POFUT2, the median seed-adjusted z-score was -0.86.

With CUUCAGUACCUUAUCAUUATT against ST6GALNAC5, the median seed-adjusted z-score is -0.0321.

As to GCUUCUAUUUAGUCACGAATT against AKAP9, the median seed-adjusted z-score was -1.22 (active).

For the sequence GGUCGAAGCUGUGCAAGGATT against TPPP, the median seed-adjusted z-score is -0.16.

Take CCUCAGCUUUUACAGCAAATT against RAD23A: the median seed-adjusted z-score was -1.13 (active).

As to GUAUAGGGCCUGUAAGUUUTT against LANCL1, the median seed-adjusted z-score is 0.

CCAUUAUUGACUCACCCUATT against CSTF2T: the median seed-adjusted z-score is 0.387.

As to AGAUAGAAGGGACACCAUUTT against NDUFB3, the median seed-adjusted z-score is -0.00982.

In the case of AAGGCUACUUAACAAAGGATT against S100A10, the median seed-adjusted z-score is 0.366.

Consider GAAAUAUACUUCAGAUUCATT against SP2, for which the median seed-adjusted z-score was -0.617.

As to CAUUCGUCGUAACUUUACATT against MIPEP, the median seed-adjusted z-score is -0.169.

For CAAGGAGCAAGGUUCGGAATT against KIRREL3, the median seed-adjusted z-score was -0.206.

Consider GGAGUGCCCACAGUCAGAATT against SMUG1, for which the median seed-adjusted z-score was -1.38 (active).

Turning to GGAUCGGAUAAAUAACAGUTT against HEY2, the median seed-adjusted z-score was -0.0831.

CAUACUCAUUCUUGCAAUATT against PHOSPHO2: the median seed-adjusted z-score is -0.247.

For the sequence GAACAUGUCUUUAACGGAUTT against TJP2, the median seed-adjusted z-score was 0.0668.

Consider CGCUUAAGCCUUCCAACAATT against POLR2A, for which the median seed-adjusted z-score was -3.81 (active).

In the case of UGAUAUUGCUUAGUCCAUUTT against PRLHR, the median seed-adjusted z-score was 0.

As for AGAUAUAUAAAUCAACGAATT against LSM3, the median seed-adjusted z-score was -1.36 (active).

For the sequence GGACGAAGGACGUGCUGUUTT against SHC2, the median seed-adjusted z-score is -0.207.

As to CGAGUGUUCCCGGACAACATT against PODNL1, the median seed-adjusted z-score is -0.448.

AGGAGUUCUUGGUCAUGAUTT against TNNC2: the median seed-adjusted z-score was -0.773.

In the case of GGAAAUCGUUCAGUAAGAATT against ZNF175, the median seed-adjusted z-score is -0.0194.

GUGUCCAACAGAUACGGAATT against DSCAM: the median seed-adjusted z-score is -0.527.

In the case of GAUCCAUAGUACACGAAUATT against ADAM7, the median seed-adjusted z-score is -0.0638.

On to GGAUCGCUGUCUCUAACUUTT against RRM1, for which the median seed-adjusted z-score was -5.51 (active).

On to GGAAAAUCAUUGUGCUAAUTT against VN2R1P, for which the median seed-adjusted z-score is -0.25.

With GGAAUACCAUGAGCUGUUATT against OSBP, the median seed-adjusted z-score was 0.256.

Turning to “CCACUAGCACAUUCCGCAATT against RBP2”, the median seed-adjusted z-score is 0.0132.
